Screening results (PubChem BioAssay)
Tau fibril FP = qHTS for Inhibitors of Tau Fibril Formation, Fluorescence Polarization. Microtubule-associated protein tau (Homo sapiens), P10636. K18 P301L tau heparin fibrillization, Alexa594 FP, 6 h. Potency, µM (top dose mostly 57.7 µM), for inactives: top-dose activity, negative = inhibition, usual class: inhibitors. 0.39% of 280,000 active. AID 1468, 2008; note: potency is the fitted concentration of half-maximal effect; nearly all actives have a fitted effect of over 55% in size
Target sequence (P10636 561-689 P618L limits assumed): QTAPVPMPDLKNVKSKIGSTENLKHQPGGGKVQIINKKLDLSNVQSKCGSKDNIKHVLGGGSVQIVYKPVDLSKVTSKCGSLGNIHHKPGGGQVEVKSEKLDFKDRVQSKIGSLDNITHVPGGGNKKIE
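Steps: dispense K18 P301L tau (15 uM plus 0.24 uM Alexa 594 tracer, final) in pH 7 sodium acetate; add compound; add heparin (20 uM final); incubate 6 hr, 37 C; add ThT (30 uM final); after 1 hr ambient, read FP.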
Tau fluor cs = Counterscreen qHTS for Inhibitors of Tau Fibril Formation, Fluorescence Polarization. tau K18 P301L Alexa594 fluorescence, heparin fibrillization. 0.93% of 280,000 active. Potency, µM (top dose mostly 57.7 µM), without a hit: top-dose activity change, negative = decrease; note: potency is the fitted concentration of half-maximal effect; nearly all actives have a fitted effect of over 55% in size
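Human tau K18 P301L (15 uM unlabeled, 0.24 uM Alexa 594-labeled) in 100 mM sodium acetate pH 7 with 20 uM heparin, 6 hr at 37 C. ThT 30 uM added, 1 hr ambient; Alexa 594 FP and total fluorescence read at 555/632 nm.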
TexasRed fluor = Total Fluorescence Counterscreen for Inhibitors of the Interaction of Thyroid Hormone Receptor and Steroid Receptor Coregulator 2; TRb/SRC2 Texas Red total fluorescence interference; Potency, µM (titrated, usually from 106 µM), for inactives: top-dose fluorescence change, negative = quenching; 0.29% of 280,000 active; AID 1479, 2009; active = well fitted curve in either direction with a large enough effect; inconclusive = small, poorly fitted or top-dose-only effect; note: potency is the fitted concentration of half-maximal effect
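Human TRb ligand-binding domain at 0.6 uM with 20 nM Texas Red SRC2 peptide in Tris buffer containing 1 uM T3 and 5% DMSO, incubated with compound 5 h at ambient temperature. Total fluorescence (555/632 nm) calculated as parallel + 2 × perpendicular.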
PNC assembly inh = High Content Assay for Compounds that inhibit the Assembly of the Perinucleolar Compartment | PC3M PTB-GFP, PNC prevalence imaging, 16 h; stronger effect = lower value | activity change (PNC), negative = inhibition, % at 10 µM | 3.1% of 140,000 active;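 active = readout at or below -70, meaning at least 70% loss of cells showing the perinucleolar compartment, a nuclear body marking cancer cells; inconclusive = readout between -30 and a set limit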;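 note: plate controls were DMSO wells for no effect and camptothecin positive control wells for full effect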
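Compounds are pinned in duplicate onto adhered PC3M cells stably expressing GFP-tagged PTB and incubated 16 h at 37 C. Cells are then fixed, nuclei stained with Hoechst, and PNC-positive cells counted.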
TRb SRC2 PPI = qHTS for Inhibitors of the Interaction of Thyroid Hormone Receptor and Steroid Receptor Coregulator 2 | Thyroid hormone receptor beta (Homo sapiens), P10828 | TRbeta-SRC2 peptide binding, fluorescence polarization; receptor liganded with 1 µM T3 | Potency, µM (doses to about 106 µM), for inactives: top-dose activity change, negative = inhibition, actives largely listed as inhibitors | 0.065% of 280,000 active | AID 1469, 2008;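 note: potency is the fitted concentration of half-maximal effect; plate controls were bound peptide for no effect and peptide without receptor for full effect; nearly all actives have a fitted effect of over 50% in size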
Target sequence (P10828 whole entry, looked up): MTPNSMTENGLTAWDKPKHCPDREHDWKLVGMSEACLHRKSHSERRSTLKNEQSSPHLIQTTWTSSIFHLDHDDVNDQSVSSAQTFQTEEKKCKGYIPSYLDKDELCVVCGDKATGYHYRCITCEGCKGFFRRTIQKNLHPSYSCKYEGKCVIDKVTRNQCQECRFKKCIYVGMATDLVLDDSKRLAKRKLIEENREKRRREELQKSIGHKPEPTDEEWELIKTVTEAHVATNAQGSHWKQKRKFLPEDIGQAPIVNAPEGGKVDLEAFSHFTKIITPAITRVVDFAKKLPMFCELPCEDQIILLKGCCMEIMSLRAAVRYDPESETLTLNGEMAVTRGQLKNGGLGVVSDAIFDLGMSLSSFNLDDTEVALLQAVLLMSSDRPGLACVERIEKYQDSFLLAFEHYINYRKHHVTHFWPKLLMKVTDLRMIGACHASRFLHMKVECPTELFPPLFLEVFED
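Assay buffer: 20 mM Tris-HCl, 100 mM NaCl, 10% glycerol, 1 mM EDTA, 0.01% NP-40, 1 mM DTT, 1 uM T3, 5% DMSO; TRb LBD 0.6 uM, Texas Red SRC2 20 nM; FP after 5 hr.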
Tau fibril ThT = qHTS for Inhibitors of Tau Fibril Formation, Thioflavin T Binding; recombinant tau K18 P301L (four-repeat tau fragment), heparin-induced fibrillization, ThT fluorescence; Potency, µM (doses to about 57.4 µM), for inactives: at the highest dose activity, negative = inhibition, most hits filed as inhibitors; 2.1% of 270,000 active; Microtubule-associated protein tau (Homo sapiens), P10636; note: potency is the fitted concentration of half-maximal effect; nearly all actives have a fitted effect of over 55% in size
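Tau K18 P301L fragment (15 uM unlabeled plus 0.24 uM Alexa 594-labeled) in 100 mM sodium acetate pH 7 with compound, fibrillization induced by 20 uM heparin for 6 hr at 37 C. Thioflavin T (30 uM) added, fluorescence read after 1 hr (ex 450, em 510 nm).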
Starred values were filed as active, the others as inactive; [ ] = remark or other dose. Compounds with a hit are over-represented: about 4.6% of the library has one in this group of screens. Unless noted, calls come from the whole dose curve; as a rule, active = well fitted curve in the direction sought with a large enough effect; inconclusive = small, poorly fitted or top-dose-only effect, or another doubt; inactive = no such curve, though single readings can be large; an effect the other way counts as inactive or inconclusive. Unless noted, % is set by controls: 0 for no effect and ±100 for the full control effect.

What do the screens show for `CCOc1ccc(-c2c(C)nn3c(C)c(C(=O)NCc4ccc(Cl)cc4)cnc23)cc1OCC`?
Tau fibril FP: 2%; Tau fluor cs: -16%; TexasRed fluor: 251µM*[quencher]; TRb SRC2 PPI: -11%; Tau fibril ThT: -9%

Results for CCC(=O)OC1(C)C(=O)C=C2C=C(c3ccc(C#N)cc3)OC=C2C1=O (stereo not drawn) ?
Tau fibril FP: -8%; Tau fluor cs: -4%; TexasRed fluor: -1%; TRb SRC2 PPI: 6%; Tau fibril ThT: -10%

What do the screens show for `OCCNc1nc(-c2ccccc2)nc2ccccc12`?
Tau fibril FP: -7%; Tau fluor cs: -13%; TexasRed fluor: -5%; TRb SRC2 PPI: 2%; Tau fibril ThT: -7%

How did COC(=O)c1c(-c2cccs2)csc1NC(=O)c1cccnc1 do in these assays?
Tau fibril FP: 2%; Tau fluor cs: -16%; TexasRed fluor: 1%; PNC assembly inh: -100*; TRb SRC2 PPI: -17%; Tau fibril ThT: -18%

How did CC1CCCC(NC2CCCCNC2=O)C1 (stereo not drawn) do in these assays?
Tau fibril FP: 2%; Tau fluor cs: -5%; TexasRed fluor: 1%; PNC assembly inh: 47; TRb SRC2 PPI: -5%; Tau fibril ThT: -2%

What do the screens show for `O=[N+]([O-])c1cccc(/C=C/c2nc(C=Nc3ccc4ccccc4c3)c(O)o2)c1`?
Tau fibril FP: -3%; Tau fluor cs: -15%; TexasRed fluor: -6%; PNC assembly inh: inconclusive; TRb SRC2 PPI: -1%; Tau fibril ThT: 2µM*

What do the screens show for `Cc1ccc(C)c(NS(=O)(=O)c2ccc(NC(=O)c3ccco3)cc2)c1`?
Tau fibril FP: -10%; Tau fluor cs: -22%; TexasRed fluor: -2%; PNC assembly inh: -100*; TRb SRC2 PPI: 3%; Tau fibril ThT: 3%

How did O=C(c1ccc2c(c1)OCO2)N1CCCCC1 do in these assays?
Tau fibril FP: 4%; Tau fluor cs: -6%; TexasRed fluor: -2%; TRb SRC2 PPI: -3%; Tau fibril ThT: -6%

Results for COc1ccc(Nc2ncnc3sc(-c4ccccc4)cc23)cc1 ?
Tau fibril FP: inconclusive; Tau fluor cs: 7.9µM*[quencher]; TexasRed fluor: -9%; PNC assembly inh: 63; TRb SRC2 PPI: -12%; Tau fibril ThT: inconclusive

How did Cc1ccc(OCC(=O)c2cc(C)c(C)cc2C)c([N+](=O)[O-])n1 do in these assays?
Tau fibril FP: inconclusive; Tau fluor cs: inconclusive; TexasRed fluor: 2%; PNC assembly inh: -28; TRb SRC2 PPI: -20%; Tau fibril ThT: 16µM*

Results for c1ccc(-c2ccn3nnnc3n2)cc1 ?
Tau fibril FP: 0%; Tau fluor cs: 0%; TexasRed fluor: -2%; PNC assembly inh: -100*; TRb SRC2 PPI: -4%; Tau fibril ThT: -3%

Results for COc1ccccc1NC(=O)c1c(Nc2ccccc2F)sc(C(=O)Nc2cccc(Cl)c2)c1N ?
Tau fibril FP: inconclusive; Tau fluor cs: inconclusive; TexasRed fluor: -1%; PNC assembly inh: -13; TRb SRC2 PPI: 2%; Tau fibril ThT: -11%

Results for CC(=O)NC1C(=O)N=C(SCC(=O)Nc2c(C)cccc2C)NC1=O (stereo not drawn) ?
Tau fibril FP: -4%; Tau fluor cs: 3%; TexasRed fluor: -2%; TRb SRC2 PPI: 3%; Tau fibril ThT: -3%

How did CCN=c1scc(-c2cccs2)n1/N=C/c1cc(OC)ccc1O do in these assays?
Tau fibril FP: inconclusive; Tau fluor cs: inconclusive; TexasRed fluor: -2%; PNC assembly inh: 10; TRb SRC2 PPI: 5%; Tau fibril ThT: inconclusive

How did C=CCNC(=S)NNC(=O)c1ccc(OCC)cc1 do in these assays?
Tau fibril FP: 10%; Tau fluor cs: -3%; TexasRed fluor: 2%; PNC assembly inh: 17; TRb SRC2 PPI: 1%; Tau fibril ThT: -16%

Results for C=CCn1c(SCC(=O)NC2CCCC2)nc2scc(-c3ccco3)c2c1=O ?
Tau fibril FP: inconclusive; Tau fluor cs: -19%; TexasRed fluor: -19%; PNC assembly inh: 40; TRb SRC2 PPI: -3%; Tau fibril ThT: 28µM*

How did CCOC(=O)c1cnc2c(-c3ccc(Cl)cc3)c(C)nn2c1N do in these assays?
Tau fibril FP: 0%; Tau fluor cs: -1%; TexasRed fluor: 3%; PNC assembly inh: -8; TRb SRC2 PPI: 6%; Tau fibril ThT: -9%

What do the screens show for `Cc1ccc(C(O)(C(=O)NNS(=O)(=O)c2ccc(C)cc2)c2ccc(C)cc2)cc1`?
Tau fibril FP: 4%; Tau fluor cs: -17%; TexasRed fluor: -5%; PNC assembly inh: -7; TRb SRC2 PPI: -1%; Tau fibril ThT: -16%

Results for CC(=O)c1ccc(NC(=O)C2CCCN(S(=O)(=O)c3ccc4c(c3)CCCN4C(C)=O)C2)cc1 (stereo not drawn) ?
Tau fibril FP: 1%; Tau fluor cs: -16%; TexasRed fluor: -2%; TRb SRC2 PPI: -2%; Tau fibril ThT: -2%

What do the screens show for `O=C(COc1ccc(C(=O)O)cc1)Nc1cccc(C(F)(F)F)c1`?
Tau fibril FP: 8%; Tau fluor cs: -5%; TexasRed fluor: -1%; TRb SRC2 PPI: -5%; Tau fibril ThT: 1%

How did COc1cccc(CNc2ccc(N3CCC(C)CC3)cc2)c1OC do in these assays?
Tau fibril FP: inconclusive; Tau fluor cs: inconclusive; TexasRed fluor: 4%; PNC assembly inh: -18; TRb SRC2 PPI: -4%; Tau fibril ThT: 18µM*

How did CCc1ccc(NC(=O)CN(c2ccc(C)cc2)S(=O)(=O)c2c(C)nn(C)c2C)cc1 do in these assays?
Tau fibril FP: 2%; Tau fluor cs: -19%; TexasRed fluor: 0%; TRb SRC2 PPI: -4%; Tau fibril ThT: -2%

How did O=C(O)C1Cc2ccccc2CN1C(=O)c1ccccc1 (stereo not drawn) do in these assays?
Tau fibril FP: -5%; Tau fluor cs: -11%; TexasRed fluor: 2%; PNC assembly inh: -97*; TRb SRC2 PPI: 1%; Tau fibril ThT: -7%

How did Oc1ccccc1-c1nc(-c2cccs2)c(-c2cccs2)[nH]1 do in these assays?
Tau fibril FP: inconclusive; Tau fluor cs: 4.5µM*[quencher]; TexasRed fluor: -2%; TRb SRC2 PPI: 4%; Tau fibril ThT: 14µM*
